These results are taken from PubChem BioAssay (NCATS).

Where “and” joins values, the source holds several entries; their conditions need not be identical. Identical values can stand only once. Records with an inconclusive call do not appear. Calls of active or inactive are those of the source. Unless noted, the call rests on the fitted dose curve; in most records, active means well fitted curve in the direction sought with a large enough effect; inconclusive means small, poorly fitted or top-dose-only effect, or another doubt; inactive means no such curve, though single readings can be large; an effect the other way counts as inactive or inconclusive.

A short description of experiment [1]: Cell Viability - HepG2 (AID 433; calls by dose curve;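 further: potency means the concentration at half of the fitted maximal effect; cells exposed to compound for 40 hours; potency for ATP loss meaning cytotoxicity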). Conditions: qHTS. In a few lines: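 HepG2 cells, 1500 per well, treated 40 hr at 37 °C in complete medium; viability from intracellular ATP by CellTiter-Glo luminescence. Normalized to DMSO and 100 uM tamoxifen; AC50 from Hill fit of qHTS concentration-response.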
Experiment [2] in a line: Cellular Toxicity (caspase-3) SHSY5Y (AID 657). In a few lines:
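SH-SY5Y human neuroblastoma cells, 1500/well, exposed to compound for 16 hours at 37 °C in complete medium. Caspase-3/7 activity read by Caspase-Glo luminescence after 1 hr at room temperature, normalized to DMSO and 10 uM staurosporine; AC50 from Hill fit.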

Experiment [3] is described as follows: Cellular Toxicity (caspase-3) N2a (AID 665).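 Further: compound exposure lasted 16 h at 37 °C before readout.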 In a few lines:
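N2a cells, 1500/well, 5 h settle at 37 °C; cpd 16 h, 37 °C; Caspase-Glo 3/7, 1 h RT; luminescence. Norm: DMSO = 0, 10 uM staurosporine = 100%. AC50, Hill fit.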

The nature of experiment [4]: Cellular Toxicity (caspase-3) Renal Proximal Tubule (AID 667).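 Further: cells exposed to compound for 16 hours at 37 °C before detection; 0% = DMSO basal and 100% = 10 µM staurosporine.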 In a few lines:
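Freshly isolated primary rat kidney proximal tubule cells, 1000/well, treated 16 hr at 37 °C, then Caspase-Glo 3/7 luminescence after 1 hr. Normalized to DMSO and 10 uM staurosporine; AC50 from Hill fit.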

The nature of experiment [5]: MultiTox-Fluor Cytotoxicity Assay - LYMP1-001 - Live Cells (AID 947).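 Further: 0% = DMSO only and full inhibition = tetraoctylammonium bromide control.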
Experiment [6] is described as follows: MultiTox-Fluor Cytotoxicity Assay - LYMP1-002 - Dead Cells (AID 960). Further: nearly all actives have a fitted effect of over 60% in size. Further: potency means the concentration at half of the fitted maximal effect. In a few lines:
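LYMP1-002 cells 2500/well; 5 hr 37 C pre-incubation; compound 16 hr 37 C; MultiTox-Fluor reagent 60 min RT; dead-cell fluor Ex/Em 485/520. Norm. to DMSO (0%) vs 15 uM tetraoctylammonium bromide (100%); Hill AC50.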

Experiment [7] is described as follows: Cell Viability - LYMP2-006 (AID 978). Further: on the % scale 0 is the no-effect control and ±100 the full control effect; nearly all actives have a fitted effect of over 60% in size. In a few lines: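 Human lymphoblastoid cells (LYMP2-006), 2500/well in complete medium, were treated with compound for 24 hr at 37 C. Cellular ATP was read by CellTiter-Glo luminescence after 30 min, and AC50 values came from Hill-equation fits of concentration-response data.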
Experiment [8] in a line: Cell Viability - LYMP2-016 (AID 984). Further: on the % scale 0 is the no-effect control and ±100 the full control effect; nearly all actives have a fitted effect of over 55% in size. In a few lines: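 Human lymphoblastoid LYMP2-016 cells, 2500 per well, treated with compounds for 24 h at 37 C. Viability read as intracellular ATP by CellTiter-Glo luminescence after 30 min at room temperature; AC50 from Hill fits of concentration-response.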
Experiment [9] in a line: Cell Viability - LYMP1-002 - Assay at 24 hr (AID 993). Further: on the % scale 0 is the no-effect control and ±100 the full control effect. In a few lines:
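Cells plated 2500/well, 5 hr 37 C; compounds added, 24 hr 37 C; CellTiter-Glo added, 30 min RT; luminescence read. Tetraoctylammonium bromide positive control. Hill-equation AC50.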

The target of experiment [10] is Voltage-gated inwardly rectifying potassium channel KCNH2 (Homo sapiens) (UniProt Q12809). Description: qHTS Assay for Small Molecule Inhibitors of the Human hERG Channel Activity (AID 588834).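 Further: lower thallium flux fluorescence means stronger hERG block; nearly all actives have a fitted effect of over 50% in size.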 Further: potency means the concentration at half of the fitted maximal effect. In a few lines:
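U2OS cells BacMam-transduced with hERG, 2000 cells/well, compound ~10 min at 37 °C before stimulation buffer. FluxOR thallium flux fluorescence read kinetically on FDSS; decrease indicates block; AC50 from Hill fits.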

The target in experiment [11] is Tumor necrosis factor (Homo sapiens) (UniProt P01375). The experiment is described as follows: qHTS assay to identify small molecules that stimulate Tumor Necrosis Factor-alpha (TNF-alpha) secretion (AID 651757; active means well fitted curve in the direction sought with a large enough effect in the signal ratio; the % refers to the signal ratio; further: 0% is about no effect). In a few lines:
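Read-out is HTRF, a TR-FRET sandwich of cryptate- and XL665-labeled anti-TNF-alpha antibodies detecting cytokine secreted by THP-1 cells. Cells had been incubated with test compounds at 37 C for 17 hrs beforehand.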
For orientation: Quantitative high-throughput screening tests each substance at several concentrations.

Experiment [12] can be described thus: qHTS assay for small molecule antagonists of the retinoid-related orphan receptor gamma (ROR-gamma) signaling pathway - cell viability counter screen (AID 720652; active means well fitted curve in the direction sought with a large enough effect in the repeat runs; an effect the other way counts as inactive or inconclusive;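 further: compound exposure lasted 16 hr before ATP read; on the % scale 0 is the no-effect control and ±100 the full control effect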). In a few lines:
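Luminescence from CellTiter-Glo after 30 min at room temperature reported cellular ATP as the cytotoxicity measure. Cells were the CHO reporter line with doxycycline-induced ROR-gamma expression, exposed to compound for 16 hr at 37 C.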

Experiment [13] can be described thus: qHTS assay for cell viability of HEK293 cells (AID 743288). Further: on the % scale 0 is the no-effect control and ±100 the full control effect; nearly all actives have a fitted effect of over 50% in size. To be noted: ATP luminescence (CellTiter-Glo), 18 h, stronger effect = lower value. In a few lines:
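Parental HEK293 cells, 2,000 per well, preincubated at least 5 h at 37 C, then exposed to compounds in DMSO for 18 h at 37 C. Viability by CellTiter-Glo ATP luminescence after 30 min at room temperature.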

Experiment [14] can be described thus: qHTS assay for small molecule activators of the human pregnane X receptor (PXR) signaling pathway (AID 720659; call rule not given here; further: 0% is about no effect).
Experiment [15] in a line: Cell Viability - SH-SY5Y (AID 544).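 Further: cells exposed to compound for 40 hours; 0% = DMSO alone and -100% = 100 µM tamoxifen; nearly all actives have a fitted effect of over 55% in size.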 Conditions: SH-SY5Y neuroblastoma cell viability; viability change, negative = cytotoxic: at 92.2 µM (top of the series). In a few lines: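 Luminescent ATP read-out (CellTiter-Glo) measures loss of viable SH-SY5Y neuroblastoma cells after 40 hr compound exposure at 37 °C. AC50 values derive from standard Hill modelling of qHTS concentration-response data.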

Experiment [16] can be described thus: Cellular Toxicity (caspase-3) H-4-II-E (AID 663).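 Further: cells exposed to compound for 16 hr before readout; 0% = DMSO basal and 100% = 100 µM tamoxifen.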 Conditions: Potency: caspase-3 activation. In a few lines: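 Rat hepatoma H-4-II-E cells (1500/well) plated 5 hr, then exposed to compound titrations for 16 hr at 37 °C. Caspase-Glo 3/7 luminescence read after 20 min at RT; data normalized to DMSO and 100 uM tamoxifen, AC50 from Hill fits.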
The nature of experiment [17]: Cell Viability - LYMP2-002 (AID 977).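 Further: compound exposure lasted 24 h at 37 °C; plate controls were DMSO only for no effect and 92 µM tetraoctylammonium bromide for full effect.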 In a few lines:
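Human lymphoblastoid LYMP2-002 cells, 2500 per well, exposed to compounds for 24 h at 37 C in complete medium; viability read as intracellular ATP by CellTiter-Glo luminescence, AC50 from Hill fits.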

The nature of experiment [18]: Cell Viability - LYMP2-014 (AID 983).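 Further: plate controls were DMSO only for no effect and 92 µM tetraoctylammonium bromide for full effect; nearly all actives have a fitted effect of over 50% in size.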 In a few lines:
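Luminescent ATP signal (CellTiter-Glo, 30 min at room temperature) serves as the viability read-out after 24 hr compound exposure at 37 C. Cells were seeded at 2500 per well and settled 5 hr beforehand.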

A short description of experiment [19]: qHTS assay for small molecule agonists of retinoid X receptor alpha signaling (AID 588544; calls by dose curve;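 on activation: 0% = DMSO basal wells and 100% = reference agonist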). To be noted: HEK293T RXRa-UAS-bla, beta-lactamase reporter, 18 h; 530 nm emission.
Experiment [20] addresses Retinoic acid receptor RXR-alpha (Homo sapiens) (UniProt P19793). The description is as above.

Tumor necrosis factor (Homo sapiens), sequence (P01375 whole entry, looked up): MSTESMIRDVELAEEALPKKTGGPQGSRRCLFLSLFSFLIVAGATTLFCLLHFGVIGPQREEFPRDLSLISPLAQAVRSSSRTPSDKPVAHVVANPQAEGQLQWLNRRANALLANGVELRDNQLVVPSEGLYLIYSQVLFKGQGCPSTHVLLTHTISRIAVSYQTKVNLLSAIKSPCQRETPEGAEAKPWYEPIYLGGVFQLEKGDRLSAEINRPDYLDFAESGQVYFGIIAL
Retinoic acid receptor RXR-alpha (Homo sapiens), sequence (P19793 whole entry, looked up): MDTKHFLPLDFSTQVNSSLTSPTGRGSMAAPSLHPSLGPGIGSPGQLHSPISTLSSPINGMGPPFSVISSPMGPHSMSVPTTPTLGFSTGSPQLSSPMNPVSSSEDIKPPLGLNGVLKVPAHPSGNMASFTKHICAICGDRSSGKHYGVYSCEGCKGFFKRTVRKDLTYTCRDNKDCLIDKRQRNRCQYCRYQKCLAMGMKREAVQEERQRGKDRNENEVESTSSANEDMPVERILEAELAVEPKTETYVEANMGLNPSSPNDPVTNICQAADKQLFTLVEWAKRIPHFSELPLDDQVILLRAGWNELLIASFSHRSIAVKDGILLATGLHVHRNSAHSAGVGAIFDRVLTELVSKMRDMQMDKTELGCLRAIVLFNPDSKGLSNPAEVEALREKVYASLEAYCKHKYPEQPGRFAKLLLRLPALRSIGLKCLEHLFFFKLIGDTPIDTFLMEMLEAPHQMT
Voltage-gated inwardly rectifying potassium channel KCNH2 (Homo sapiens), sequence (Q12809 whole entry, looked up): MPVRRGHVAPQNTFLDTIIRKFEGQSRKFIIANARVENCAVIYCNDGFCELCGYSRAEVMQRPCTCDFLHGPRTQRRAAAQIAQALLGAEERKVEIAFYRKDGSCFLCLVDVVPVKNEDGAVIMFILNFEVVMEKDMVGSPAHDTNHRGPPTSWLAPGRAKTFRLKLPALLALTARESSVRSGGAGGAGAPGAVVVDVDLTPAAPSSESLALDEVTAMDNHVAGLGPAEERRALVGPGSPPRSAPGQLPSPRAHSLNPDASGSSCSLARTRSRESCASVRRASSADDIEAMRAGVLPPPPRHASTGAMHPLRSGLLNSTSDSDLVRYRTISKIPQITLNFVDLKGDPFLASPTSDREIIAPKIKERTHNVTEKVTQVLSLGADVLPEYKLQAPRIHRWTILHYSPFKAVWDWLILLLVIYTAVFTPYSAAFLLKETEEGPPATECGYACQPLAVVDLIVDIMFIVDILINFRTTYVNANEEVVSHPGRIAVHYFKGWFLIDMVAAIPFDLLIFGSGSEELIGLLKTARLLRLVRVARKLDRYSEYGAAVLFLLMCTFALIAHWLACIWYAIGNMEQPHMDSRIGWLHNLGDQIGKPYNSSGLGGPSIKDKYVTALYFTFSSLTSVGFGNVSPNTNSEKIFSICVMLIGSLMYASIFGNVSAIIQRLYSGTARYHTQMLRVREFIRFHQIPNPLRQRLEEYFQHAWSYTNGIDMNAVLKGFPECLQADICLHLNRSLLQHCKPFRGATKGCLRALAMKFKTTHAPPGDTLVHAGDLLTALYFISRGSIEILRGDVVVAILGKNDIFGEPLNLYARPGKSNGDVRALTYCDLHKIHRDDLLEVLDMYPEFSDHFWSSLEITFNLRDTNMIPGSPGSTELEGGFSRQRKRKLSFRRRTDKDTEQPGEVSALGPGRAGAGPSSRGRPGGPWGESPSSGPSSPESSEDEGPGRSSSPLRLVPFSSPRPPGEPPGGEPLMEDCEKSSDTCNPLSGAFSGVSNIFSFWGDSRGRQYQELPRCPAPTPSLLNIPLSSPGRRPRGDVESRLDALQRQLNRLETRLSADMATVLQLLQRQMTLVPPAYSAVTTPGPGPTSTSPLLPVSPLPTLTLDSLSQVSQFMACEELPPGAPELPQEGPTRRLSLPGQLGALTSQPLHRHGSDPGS

With `CC(C)(COCC1CO1)COCC1CO1` (centres undefined), the Potency in experiment [1] was > 92 µM (inactive). Moreover, the outcome in experiment [2], in experiment [3], in experiment [4], in experiment [5], in experiment [11] and in [14] was inactive. Moreover, the Potency entry in experiment [6], in [7], in experiment [8], in experiment [9], in experiment [10] and in [12] was “inactive” in each case. The max response in experiment [13] is -5.18% (inactive).

Take `CC[N+](=O)[O-]`: the Potency in experiment [1] is > 92 µM (inactive). Moreover, the Potency result in experiment [15], in [16], in experiment [6], in experiment [17], in [7] and in experiment [18] was “inactive” throughout. In addition, the Potency result in experiment [8], in [9], in experiment [10] and in experiment [12] was “inactive” throughout. In addition, the result in experiment [2], in [3], in experiment [4], in [20], in [11] and in experiment [14] was inactive. In addition, the max response is -9.1% in experiment [19] and 0.073% (inactive) in [13].

For `Nc1ccc(Cc2ccc(N)c(Cl)c2)cc1Cl`, the Potency in experiment [1] was > 92 µM (inactive). Also, the Potency entry in experiment [15], in [16], in experiment [17], in experiment [7], in [18] and in experiment [8] was “inactive” throughout. In addition, the Potency entry in [9] and in experiment [12] was “inactive” throughout. Moreover, the compound was called inactive in [2], in [3], in [4], in experiment [5] and in experiment [11]. In addition, the max response in [13] was -12.3% (inactive).

As to `Brc1ccc(Oc2ccc(Br)cc2Br)c(Br)c1`, the Potency in [1] is > 92 µM (inactive). For the same compound, the call in experiment [2], in [3], in experiment [5] and in [11] was inactive. The Potency result in [16], in experiment [6], in experiment [7], in experiment [18], in [8] and in experiment [9] was “inactive” each time.

Regarding `Cc1ccc(OP(=O)(Oc2ccc(C)cc2)Oc2ccc(C)cc2)cc1`, the figures for the Potency in [1], in experiment [6] and in [10] were > 92 µM (inactive), 25.1 µM (active) and 20 µM (active), respectively. The Potency entry in experiment [15], in experiment [16], in [17], in [18], in experiment [8] and in experiment [9] was “inactive” each time. The call in experiment [2], in experiment [4], in experiment [20] and in experiment [11] was inactive. Further, the max response is -17.7% in experiment [19]; -12.3% (inactive) and -24.8% (inactive) in [13].

As for `Cc1cc(-c2ccc(N)c(C)c2)ccc1N`, the Potency in experiment [1] is > 92 µM (inactive). Further, the Potency result in experiment [15], in [6], in experiment [17], in [7], in [18] and in [8] was “inactive” in each case. In addition, the Potency entry in experiment [10] and in [12] was “inactive” in each case. The compound was called inactive in experiment [3], in experiment [4] and in experiment [20]. In addition, the max response in [19] was -4.96% and -4.31%; in [13], -3.44% (inactive) and 7.54% (inactive) and -3.02% (inactive).

On to `CN(C)c1ccc(N(C)C)cc1`, for which the Potency in experiment [1] is > 92 µM (inactive). Moreover, the viability change, negative = cytotoxic in experiment [15] was -98.2% (active). The compound was classed as inactive in [4], in [5], in [20] and in experiment [14]. The Potency entry in experiment [6], in [17] and in [9] was “inactive” each time. Besides, the figures for the max response in experiment [19] and in [13] were -11.6% and -3.92% (inactive), respectively.

Regarding `C/C=C/C=O`, the Potency in experiment [1] was > 92 µM (inactive). For the same compound, the Potency entry in [15], in [6], in [17], in experiment [7], in experiment [18] and in [8] was “inactive” in each case. Moreover, the Potency entry in experiment [9], in experiment [10] and in experiment [12] was “inactive” each time. In addition, the compound was classed as inactive in experiment [2], in [3], in [5], in experiment [20], in [11] and in experiment [14]. For the same compound, the max response in experiment [19] is -18.6%.

Regarding `O=[N+]([O-])c1cc(Cl)c(Cl)c(Cl)c1`, in experiment [1], the Potency is > 92 µM (inactive). The Potency result in experiment [15], in experiment [16], in experiment [6], in experiment [17], in [7] and in experiment [18] was “inactive” throughout. Further, the Potency entry in [9], in [10] and in experiment [12] was “inactive” throughout. Also, the outcome in [2], in experiment [3], in experiment [4], in experiment [5], in experiment [20] and in experiment [11] was inactive. Moreover, the result in experiment [14] was inactive. Also, the figures for the max response in experiment [19] and in experiment [13] were 9.3% and -14.7% (inactive), respectively.

As to `c1ccoc1`, the Potency in [1] is > 92 µM (inactive). Moreover, the Potency entry in [15], in experiment [16], in experiment [6], in experiment [17], in experiment [7] and in [18] was “inactive” throughout. The Potency result in experiment [8], in experiment [9] and in experiment [12] was “inactive” in each case. The call in experiment [3], in [4], in experiment [20], in experiment [11] and in experiment [14] was inactive. The max response in experiment [19] was -15.5%; in experiment [13] it was 0.0286% (inactive).

Regarding `O=C(Cl)c1ccccc1F`, in experiment [1], the Potency was > 92 µM (inactive). In addition, the Potency entry in experiment [15], in experiment [16], in experiment [6], in experiment [17], in experiment [18] and in experiment [9] was “inactive” in each case. The Potency entry in experiment [10] and in [12] was “inactive” each time. The compound was called inactive in experiment [2], in experiment [3], in experiment [4], in experiment [5], in experiment [20] and in experiment [11]. Also, the outcome in [14] was inactive. In addition, the max response is 6.73% in experiment [19] and -8.76% (inactive) in [13].

Turning to `CN(C)C(=O)Nc1cccc(C(F)(F)F)c1`, the Potency in experiment [1] is > 92 µM (inactive). The Potency entry in experiment [15], in experiment [16], in experiment [6], in [17], in experiment [7] and in experiment [18] was “inactive” in each case. Also, the Potency entry in [8], in experiment [9], in experiment [10] and in experiment [12] was “inactive” each time. Moreover, the result in [2], in experiment [3], in [5], in [20], in experiment [11] and in [14] was inactive. Also, the max response was -22.3% and -23.1% in experiment [19]; 3% (inactive) and -3.2% (inactive) in experiment [13].
